In PubChem BioAssay (NCATS):
Values joined by “and” are separate entries in the source; they are usually repeats but may differ in a detail not shown here. Equal entries are not always repeated. Records with an inconclusive call do not appear. Active and inactive are the calls of the source. Unless noted, calls come from the whole dose curve; as a rule, active = well fitted curve in either direction with a large enough effect (not every such curve was filed as active); inconclusive = small, poorly fitted or top-dose-only effect, or another doubt; inactive = flat fitted curve, though single readings scatter.

How the values were obtained:
[1] = AP1 Signaling Pathway (AID 357); details: ME-180 AP-1-bla reporter, EGF-induced, beta-lactamase ratio, 5 h; at 7.69 µM (top of the series) unless noted;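 note: ME-180 reporter cells stimulated with EGF at its EC50 level; % is set by controls: 0 for no effect and ±100 for the full control effect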
How it was run: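 A ratiometric CCF4 readout (405 nm excitation; 460 and 530 nm emission) quantified AP-1-driven beta-lactamase in ME-180 cells after 5 h with compound and EC50 EGF; AC50 values were derived for activators and inhibitors.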

[2] = molecular target: Cytochrome P450 1A2 (Homo sapiens) (UniProt P05177); experiment: p450-cyp1a2 (AID 410; calls by dose curve; note: potency is the fitted concentration of half-maximal effect;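 for activity change, negative = inhibition: -100% = full effect of reference inhibitor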)
How it was run: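 20nM CYP1A2 with 100uM Luciferin-ME (at Km) in 100mM KPO4; compound preincubated 10 min, NADPH regeneration added, 60 min at room temperature. Luciferin quantified by luminescence after detection reagent; normalized to 57 uM furafylline.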

[3] = Stat Signaling Pathway (AID 446); details: ME-180 (cervical carcinoma) SIE beta-lactamase reporter, IL-6 stimulated, 5 h; at 7.69 µM (top of the series) unless noted;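 note: ME-180 cervical cancer cells given 40 pM IL-6 alongside compound; SIE-controlled beta-lactamase reporter measured as 460/530 nm FRET emission ratio; % is set by controls: 0 for no effect and ±100 for the full control effect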
How it was run: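 IL-6/STAT signaling read in ME-180 cells via an SIE beta-lactamase reporter. Stimulus was 40 pM IL-6 (its AC50) for 5 hrs, so both activation and inhibition register.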

[4] = molecular target: Glucocorticoid receptor (Homo sapiens) (UniProt P04150); experiment: GR-GFP Redistribution (AID 450;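 active = compounds whose dose series gives a full or clear partial fitted curve of increased nuclear translocation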; note: potency is the fitted concentration of half-maximal effect); details: U2OS GR-GFP nuclear translocation, laser cytometry, 2 h
[5] = molecular target: Glucocorticoid receptor (Homo sapiens) (UniProt P04150); experiment: GR-EFC Redistribution (AID 451; calls by dose curve; note: potency is the fitted concentration of half-maximal effect); details: CHO-K1 GR-EFC translocation, beta-gal luminescence, 2 h
How it was run: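 CHO-K1 cells stably expressing nuclear-localized β-gal enzyme acceptor and GR fused C-terminally to the enzyme donor fragment; ligand-driven nuclear translocation restores β-gal by complementation. Compounds titrated up to 46 uM final, 2 h at 37 °C; luminescence read.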

[6] = molecular target: Mitogen-activated protein kinase 10 (Mus musculus) (UniProt Q61831); experiment: JNK3 AlphaScreen Assay (AID 530);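 note: kinase came from lysate of stimulated human HepG2 cells; signal reports phosphorylation of biotinylated GST-cJun 1-79 at Ser73 with 10 µM ATP; % is set by controls: 0 for no effect and ±100 for the full control effect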
How it was run: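 Inhibitors reduce antibody binding to phosphorylated biotin-cJun, lowering AlphaScreen luminescence. Lysates from HepG2 cells pre-activated by IL-1beta plus TNF-alpha supplied JNK3; compounds were titrated.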

[7] = molecular target: 3',5'-cyclic-AMP phosphodiesterase 4B (Homo sapiens) (UniProt Q07343); experiment: qHTS Assay for Inhibitors of PDE-IV (AID 607; active = well fitted activation curve with a large enough effect in the main read-out, with a control signal flat, not every such curve was filed as active; note: % of control where 0% means no effect)
How it was run: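 Live HEK293 cells with a modified cyclic nucleotide-gated (CNG) channel report intracellular cAMP via membrane-potential dye fluorescence (ex 535/em 590 nm). Endogenous PDE-IV was targeted. Compounds were tested at up to 22.9 uM final; RO 20-1724 100 uM served as control.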

[8] = molecular target: Guanine nucleotide-binding protein G(i) subunit alpha-1 (Homo sapiens) (UniProt P63096); experiment: qHTS Assay for Inhibitors of RGS12 GoLoco Motif Activity (Green Fluorophore) (AID 879; active = well fitted curve in the direction sought with a large enough effect; an effect the other way counts as inactive or inconclusive;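 note: 0% = labeled peptide with Gαi1 and full inhibition = labeled peptide alone without protein; negative values mean loss of peptide binding seen as reduced polarization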)
How it was run: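 Fluorescence polarization assay: 50 nM Gαi1 with 10 nM FITC-labeled RGS12 GoLoco peptide in 10 mM Tris pH 7.5, 150 mM NaCl, 0.1 mM GDP, 0.05% NP40, 10 min at room temperature with compound.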

[9] = molecular target: Cytochrome P450 3A4 (Homo sapiens) (UniProt P08684); experiment: qHTS Assay for Activators of Cytochrome P450 3A4 (AID 885; active = well fitted curve in the direction sought with a large enough effect; an effect the other way counts as inactive or inconclusive; note: nearly all actives have a fitted effect of over 65% in size; note: potency is the fitted concentration of half-maximal effect)
How it was run: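 Quantitative HTS format: compounds preincubated with 20nM human CYP3A4 and Luciferin-PPXE substrate at KM, reaction started by NADPH regeneration, stopped after 60 min, luciferase luminescence read 20 min later.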

[10] = qHTS Assay for Identification of Small Molecule Agonists for Thrombopoietin (TPO) Signaling Pathway (AID 917; active = well fitted curve in the direction sought with a large enough effect; an effect the other way counts as inactive or inconclusive; note: % is set by controls: 0 for no effect and ±100 for the full control effect)
How it was run: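 Luminescence from a Glycoprotein IIb promoter–driven luciferase reporter served as read-out in murine Ba/F3 cells carrying the human TPO receptor. Cells, deprived of IL-3 overnight, received compounds with 26 pM TPO and were incubated 24 hrs at 37 C.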

[11] = molecular target: Muscarinic acetylcholine receptor M1 (Rattus norvegicus) (UniProt P08482); experiment: qHTS Assay for Antagonists of Acetylcholine Muscarinic M1 Receptor: Kinetic Measurement of Intracellular Calcium Response (AID 943; active = well fitted curve in the direction sought with a large enough effect; an effect the other way counts as inactive or inconclusive; note: potency is the fitted concentration of half-maximal effect; nearly all actives have a fitted effect of over 75% in size)
How it was run: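 CHO cells expressing rat M1 receptor, Fluo-4 loaded, preincubated 10 min with compound, then stimulated with EC80 carbachol (100 nM final). Kinetic calcium fluorescence over 4 min; response taken as peak over basal signal.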

[12] = molecular target: Muscarinic acetylcholine receptor M1 (Rattus norvegicus) (UniProt P08482); experiment: qHTS Assay for Antagonists of Acetylcholine Muscarinic M1 Receptor: Measurement of IP-One Response (AID 944; active = well fitted curve in the direction sought with a large enough effect; an effect the other way counts as inactive or inconclusive; note: nearly all actives have a fitted effect of over 75% in size; note: potency is the fitted concentration of half-maximal effect)
How it was run: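 CHO cells stably expressing rat M1, pretreated 10 min with compound, then stimulated 30 min with carbachol at EC80 (200 nM) in LiCl-containing buffer pH 7.4; IP1 accumulation read by HTRF competition (665/620 nm).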

[13] = molecular target: Pyruvate kinase (Leishmania mexicana) (UniProt Q27686); experiment: qHTS Validation Assay for Inhibitors of Leishmania Mexicana Pyruvate Kinase (AID 945; active = well fitted curve in the direction sought with a large enough effect; an effect the other way counts as inactive or inconclusive;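 note: 0% = DMSO only neutral control wells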)
How it was run: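 Read-out: luminescence from PKLight stop/detection reagent, data normalized to DMSO. Reaction: 0.2 nM E451W LmPYK, 0.5 mM PEP, 0.1 mM ADP, pH 7.2, 1 h room temperature.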

[14] = molecular target: Pyruvate kinase PKM (Homo sapiens) (UniProt P14618); experiment: qHTS Assay for Activators of Human Muscle Pyruvate Kinase (AID 954; active = well fitted curve in the direction sought with a large enough effect, not every such curve was filed as active;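 note: 0% = uninhibited enzyme and -100% = no enzyme or full thiadiazolimine inhibition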)
How it was run: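 Enzyme was run at intermediate activity so both inhibitors and activators could be detected. ATP formed from ADP and PEP by 0.1 nM human PKM2 during a 1 h room-temperature incubation was quantified by coupled luciferase luminescence.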

[15] = molecular target: Alpha-galactosidase A (Homo sapiens) (UniProt P06280); experiment: Counterscreen for Glucocerebrosidase Inhibitors: qHTS Assay for Human alpha-Galactosidase at pH 4.5 (AID 992; active = well fitted curve in the direction sought with a large enough effect; an effect the other way counts as inactive or inconclusive; note: 0% is about no effect)
How it was run: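 Read-out is 4-methylumbelliferone fluorescence (365 nm excitation, 440 nm emission) after a pH 10 NaOH/glycine stop. Reactions held 2 nM enzyme and 80 uM substrate at pH 4.5 for 20 min at room temperature.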

[16] = molecular target: alpha-glucosidase (Oryza sativa, rice) (UniProt Q653V4); experiment: Counterscreen for Glucocerebrosidase Inhibitors: qHTS Assay for Rice alpha-Glucosidase at pH 5.0 (AID 997; active = well fitted curve in the direction sought with a large enough effect; an effect the other way counts as inactive or inconclusive;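 note: 0% = full activity with enzyme and -100% = basal without enzyme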)
How it was run: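 Rice alpha-glucosidase (4 nM final) with 400 uM 4-methylumbelliferyl-alpha-D-glucopyranoside in citrate buffer pH 5.0, 20 min at room temperature, stopped at pH 10; fluorescence 365/440 nm, compounds 0.7 nM–77 uM, AC50 from Hill fits.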

[17] = qHTS Assay for Identification of Small Molecule Antagonists for NFkB Signaling Pathway (AID 895; active = well fitted inhibition curve with a large enough effect in the signal ratio, with a control signal flat, not every such curve was filed as active; the % refers to the signal ratio; note: % is set by controls: 0 for no effect and ±100 for the full control effect)
How it was run: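 NFkB-bla ME-180 cervical carcinoma cells with beta-lactamase reporter under NFkB response element; compounds added, then TNF alpha at 10 pM final (EC50), 5 h at 37 C. LiveBLAzer substrate 2 h, room temperature; emission 460/530 nm at 405 nm excitation.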

[18] = NFAT Signaling Pathway (AID 444); details: Jurkat NFAT-bla M1, carbachol, beta-lactamase ratio, 5 h; at 7.69 µM (top of the series) unless noted
How it was run: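 Jurkat cells carrying an NFAT-driven β-lactamase reporter and co-transfected muscarinic M1 receptor were treated with compound plus carbachol (1 uM final, an EC50 level) for 5 h at 37 °C. CCF4 loading followed for 1 h at RT; 460/530 nm ratio gave %activity.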

[19] = molecular target: Cytochrome P450 2C19 (Homo sapiens) (UniProt P33261); experiment: qHTS Assay for Inhibitors and Substrates of Cytochrome P450 2C19 (AID 899; active = well fitted curve in the direction sought with a large enough effect; an effect the other way counts as inactive or inconclusive; note: potency is the fitted concentration of half-maximal effect; nearly all actives have a fitted effect of over 60% in size)
How it was run: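 In 50mM KPO4, the reaction held 5nM enzyme and KM-level (10uM) Luciferin-H EGE; it ran 60 min at 37C after NADPH regeneration and a 10 min compound preincubation. Luminescence values were scaled to 57uM ketoconazole as complete inhibition.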

Sequence of Alpha-galactosidase A (Homo sapiens) (P06280 whole entry, looked up): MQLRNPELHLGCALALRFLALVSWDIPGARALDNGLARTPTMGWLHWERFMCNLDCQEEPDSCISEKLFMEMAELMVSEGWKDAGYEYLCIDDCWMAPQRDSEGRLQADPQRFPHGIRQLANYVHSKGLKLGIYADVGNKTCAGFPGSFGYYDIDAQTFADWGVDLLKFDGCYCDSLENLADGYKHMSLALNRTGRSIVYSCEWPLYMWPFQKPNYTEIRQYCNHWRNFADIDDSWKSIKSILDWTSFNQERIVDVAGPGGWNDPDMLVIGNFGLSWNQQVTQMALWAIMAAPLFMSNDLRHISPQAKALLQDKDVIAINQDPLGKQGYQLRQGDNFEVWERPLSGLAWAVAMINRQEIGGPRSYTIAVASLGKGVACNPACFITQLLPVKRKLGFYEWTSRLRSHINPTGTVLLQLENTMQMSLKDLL
Sequence of Guanine nucleotide-binding protein G(i) subunit alpha-1 (Homo sapiens) (P63096 whole entry, looked up): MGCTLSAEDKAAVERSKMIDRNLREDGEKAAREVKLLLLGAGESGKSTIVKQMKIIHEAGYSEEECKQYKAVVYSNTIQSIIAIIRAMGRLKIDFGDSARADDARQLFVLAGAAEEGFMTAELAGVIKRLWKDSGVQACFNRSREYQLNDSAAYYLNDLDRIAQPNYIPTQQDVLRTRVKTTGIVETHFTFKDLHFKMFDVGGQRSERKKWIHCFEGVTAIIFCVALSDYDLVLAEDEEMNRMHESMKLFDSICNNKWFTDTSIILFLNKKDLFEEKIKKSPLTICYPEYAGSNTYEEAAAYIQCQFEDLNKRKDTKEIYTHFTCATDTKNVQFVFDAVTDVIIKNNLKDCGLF
Sequence of Glucocorticoid receptor (Homo sapiens) (P04150 whole entry, looked up, the tested form may be a part): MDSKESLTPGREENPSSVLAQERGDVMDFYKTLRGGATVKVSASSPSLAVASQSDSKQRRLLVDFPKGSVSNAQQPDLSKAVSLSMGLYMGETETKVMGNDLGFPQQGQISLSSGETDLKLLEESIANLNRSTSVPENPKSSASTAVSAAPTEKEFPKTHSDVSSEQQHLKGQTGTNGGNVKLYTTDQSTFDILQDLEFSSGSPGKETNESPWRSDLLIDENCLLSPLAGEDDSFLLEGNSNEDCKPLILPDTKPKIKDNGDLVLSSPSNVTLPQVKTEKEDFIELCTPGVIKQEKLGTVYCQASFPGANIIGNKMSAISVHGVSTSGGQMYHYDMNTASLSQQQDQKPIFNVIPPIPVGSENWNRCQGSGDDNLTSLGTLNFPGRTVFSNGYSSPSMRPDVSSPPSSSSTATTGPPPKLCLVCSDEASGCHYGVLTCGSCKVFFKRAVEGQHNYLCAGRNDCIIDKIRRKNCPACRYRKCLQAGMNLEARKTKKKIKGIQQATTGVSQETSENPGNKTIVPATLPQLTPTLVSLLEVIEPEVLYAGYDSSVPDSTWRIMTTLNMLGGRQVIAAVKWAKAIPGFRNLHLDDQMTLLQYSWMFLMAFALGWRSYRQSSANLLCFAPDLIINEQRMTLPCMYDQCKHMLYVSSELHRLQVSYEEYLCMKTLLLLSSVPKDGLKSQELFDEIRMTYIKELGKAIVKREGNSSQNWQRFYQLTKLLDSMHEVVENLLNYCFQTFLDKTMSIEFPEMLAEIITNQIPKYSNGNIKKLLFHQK
Sequence of 3',5'-cyclic-AMP phosphodiesterase 4B (Homo sapiens) (Q07343 whole entry, looked up): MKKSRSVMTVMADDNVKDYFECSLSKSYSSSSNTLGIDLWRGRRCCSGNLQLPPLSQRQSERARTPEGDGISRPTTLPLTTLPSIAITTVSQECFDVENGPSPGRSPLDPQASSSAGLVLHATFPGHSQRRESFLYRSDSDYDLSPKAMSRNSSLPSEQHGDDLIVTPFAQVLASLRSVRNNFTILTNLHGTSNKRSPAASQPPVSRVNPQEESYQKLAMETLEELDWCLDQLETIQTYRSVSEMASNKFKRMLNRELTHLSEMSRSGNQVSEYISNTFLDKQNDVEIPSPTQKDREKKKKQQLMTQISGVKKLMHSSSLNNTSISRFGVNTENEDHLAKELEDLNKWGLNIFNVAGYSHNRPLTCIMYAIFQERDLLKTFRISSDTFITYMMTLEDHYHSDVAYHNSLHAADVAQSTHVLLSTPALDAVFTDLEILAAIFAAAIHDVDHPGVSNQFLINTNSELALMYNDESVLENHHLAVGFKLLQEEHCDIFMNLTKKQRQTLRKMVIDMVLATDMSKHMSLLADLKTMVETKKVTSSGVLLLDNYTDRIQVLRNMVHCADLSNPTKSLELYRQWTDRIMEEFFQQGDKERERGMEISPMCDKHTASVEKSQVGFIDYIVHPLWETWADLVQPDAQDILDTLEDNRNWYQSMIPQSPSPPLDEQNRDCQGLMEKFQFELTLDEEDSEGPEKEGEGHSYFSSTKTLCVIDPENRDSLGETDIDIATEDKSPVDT
Sequence of Cytochrome P450 1A2 (Homo sapiens) (P05177 whole entry, looked up): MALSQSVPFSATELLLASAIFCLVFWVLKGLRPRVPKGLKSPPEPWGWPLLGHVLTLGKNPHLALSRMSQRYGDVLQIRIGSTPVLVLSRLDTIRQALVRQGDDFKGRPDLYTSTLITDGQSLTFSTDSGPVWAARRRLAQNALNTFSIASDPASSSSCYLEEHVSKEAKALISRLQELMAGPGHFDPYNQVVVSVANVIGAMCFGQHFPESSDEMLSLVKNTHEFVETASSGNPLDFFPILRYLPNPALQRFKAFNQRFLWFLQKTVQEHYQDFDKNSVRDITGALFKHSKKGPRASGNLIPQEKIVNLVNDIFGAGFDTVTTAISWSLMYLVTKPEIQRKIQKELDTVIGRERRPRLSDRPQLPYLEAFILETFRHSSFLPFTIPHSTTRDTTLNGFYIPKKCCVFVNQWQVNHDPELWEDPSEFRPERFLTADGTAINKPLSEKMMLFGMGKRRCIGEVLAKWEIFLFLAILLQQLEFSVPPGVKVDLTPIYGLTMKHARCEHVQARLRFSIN
Sequence of Muscarinic acetylcholine receptor M1 (Rattus norvegicus) (P08482 whole entry, looked up): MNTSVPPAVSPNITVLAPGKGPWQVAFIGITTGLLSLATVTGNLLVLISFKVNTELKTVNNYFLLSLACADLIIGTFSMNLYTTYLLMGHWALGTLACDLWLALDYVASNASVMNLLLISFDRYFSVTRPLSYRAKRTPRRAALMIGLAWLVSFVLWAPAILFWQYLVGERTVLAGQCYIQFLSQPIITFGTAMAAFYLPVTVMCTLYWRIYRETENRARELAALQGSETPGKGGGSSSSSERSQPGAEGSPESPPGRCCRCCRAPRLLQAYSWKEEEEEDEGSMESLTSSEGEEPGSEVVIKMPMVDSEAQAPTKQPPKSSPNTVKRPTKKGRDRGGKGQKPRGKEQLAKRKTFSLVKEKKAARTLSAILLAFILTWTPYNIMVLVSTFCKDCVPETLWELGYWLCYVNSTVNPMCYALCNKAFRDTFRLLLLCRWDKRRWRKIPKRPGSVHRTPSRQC
Sequence of Pyruvate kinase (Leishmania mexicana) (Q27686 2-499 E452W): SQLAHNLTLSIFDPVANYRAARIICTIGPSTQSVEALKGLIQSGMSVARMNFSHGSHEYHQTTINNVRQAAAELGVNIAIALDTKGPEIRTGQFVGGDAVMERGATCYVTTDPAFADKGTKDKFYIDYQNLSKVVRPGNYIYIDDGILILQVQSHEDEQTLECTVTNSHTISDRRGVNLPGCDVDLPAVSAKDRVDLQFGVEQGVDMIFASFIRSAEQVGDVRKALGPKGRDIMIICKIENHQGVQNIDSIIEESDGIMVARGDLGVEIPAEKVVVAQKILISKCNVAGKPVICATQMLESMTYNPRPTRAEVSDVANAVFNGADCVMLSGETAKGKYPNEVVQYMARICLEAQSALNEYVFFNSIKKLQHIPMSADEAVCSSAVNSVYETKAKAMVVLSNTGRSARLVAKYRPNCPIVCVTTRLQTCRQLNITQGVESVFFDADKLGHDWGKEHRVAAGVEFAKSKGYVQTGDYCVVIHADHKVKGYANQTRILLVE
Sequence of Cytochrome P450 3A4 (Homo sapiens) (P08684 whole entry, looked up): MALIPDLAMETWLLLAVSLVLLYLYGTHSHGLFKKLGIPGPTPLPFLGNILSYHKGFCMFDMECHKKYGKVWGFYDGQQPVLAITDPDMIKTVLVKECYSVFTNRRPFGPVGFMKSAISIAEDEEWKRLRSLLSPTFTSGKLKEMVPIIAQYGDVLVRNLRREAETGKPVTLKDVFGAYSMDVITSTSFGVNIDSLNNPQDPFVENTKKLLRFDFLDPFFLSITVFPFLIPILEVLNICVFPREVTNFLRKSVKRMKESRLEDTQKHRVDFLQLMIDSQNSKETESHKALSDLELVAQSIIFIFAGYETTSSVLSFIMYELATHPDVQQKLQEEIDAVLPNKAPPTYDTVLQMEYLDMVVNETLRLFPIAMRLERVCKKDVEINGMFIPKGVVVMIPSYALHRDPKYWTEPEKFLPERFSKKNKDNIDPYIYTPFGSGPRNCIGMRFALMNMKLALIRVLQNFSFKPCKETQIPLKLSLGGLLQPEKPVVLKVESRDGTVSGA
Sequence of Pyruvate kinase PKM (Homo sapiens) (P14618 whole entry, looked up): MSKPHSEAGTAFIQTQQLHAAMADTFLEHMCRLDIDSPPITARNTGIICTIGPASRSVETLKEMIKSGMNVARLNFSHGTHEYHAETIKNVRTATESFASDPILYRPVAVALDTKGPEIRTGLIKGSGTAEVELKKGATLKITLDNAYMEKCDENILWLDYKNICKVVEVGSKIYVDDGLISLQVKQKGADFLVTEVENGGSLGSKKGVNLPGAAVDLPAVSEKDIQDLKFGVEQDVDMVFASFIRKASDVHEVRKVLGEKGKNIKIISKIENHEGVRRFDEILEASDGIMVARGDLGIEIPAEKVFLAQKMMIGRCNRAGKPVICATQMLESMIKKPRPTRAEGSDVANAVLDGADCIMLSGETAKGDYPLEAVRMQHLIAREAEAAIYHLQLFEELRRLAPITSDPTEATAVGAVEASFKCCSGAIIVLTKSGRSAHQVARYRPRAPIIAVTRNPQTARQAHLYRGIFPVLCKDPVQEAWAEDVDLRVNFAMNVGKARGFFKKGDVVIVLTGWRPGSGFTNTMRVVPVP

C[C@@H](CN1CCC(Cc2ccccc2)CC1)[C@H](O)c1ccc(O)cc1
active: Potency [2] 12.6 µM | Potency [9] 10 µM | Potency [11] 5.62 µM | Potency [12] 7.08 µM
inactive: activity change, negative = inhibition [1] 7.29% [at 38 µM] | activity, negative = inhibition [3] -25.3% [at 38 µM] | Potency [4] > 46 µM | Potency [5] > 46 µM | Potency [6] | Potency [7] | outcome [8] | outcome [10] | outcome [13] | outcome [14] | outcome [15] | Potency [16]

O=[N+]([O-])c1ccc(CSc2ncnc3c2ncn3[C@@H]2O[C@@H](CO)[C@@H](O)[C@H]2O)cc1
inactive: activity change, negative = inhibition [1] -12.2% [at 38 µM] | Potency [2] | activity, negative = inhibition [3] 29.7% [at 38 µM] | Potency [4] > 46 µM | Potency [5] > 46 µM | Potency [6] | Potency [7] | outcome [8] | Potency [17] | outcome [10] | Potency [12] | outcome [13] | outcome [14] | outcome [15] | Potency [16]

O=c1c(CCc2ccccc2)nc2cnc(Oc3ccccc3)nc2n1C[C@H]1CCCO1
inactive: activity change, negative = inhibition [18] -10.8% | activity, negative = inhibition [3] -18.9% | Potency [4] > 9.22 µM | Potency [5] > 46 µM | Potency [7]

c1ccc2nc(CC[C@@H]3CCCCN3)ccc2c1
inactive: activity change, negative = inhibition [1] 7.07% | activity change, negative = inhibition [18] -3.97% | activity, negative = inhibition [3] -5.39% | Potency [4] > 46 µM | Potency [5] > 9.22 µM | Potency [6] | Potency [7]

C[C@@H]1C[C@@H]2[C@H]3CCC4=CC(=O)C=C[C@]4(C)[C@]3(Cl)[C@@H](O)C[C@@]2(C)[C@@]1(O)C(=O)CO
inactive: activity change, negative = inhibition [1] 12.5% [at 38 µM] | Potency [2] | activity, negative = inhibition [3] 3.18% [at 38 µM] | Potency [6] | Potency [7] | outcome [10] | outcome [13] | outcome [14] | outcome [15] | Potency [16]

O[C@H](CN1CCN(c2cccc(Cl)c2)CC1)C(c1ccccc1)c1ccccc1
active: Potency [2] 12.6 µM | Potency [9] 7.94 µM
inactive: activity change, negative = inhibition [1] -10.5% [at 38 µM] | activity, negative = inhibition [3] 24.9% [at 38 µM] | Potency [4] > 46 µM | Potency [5] > 46 µM | Potency [6] | Potency [7] | outcome [10] | Potency [12] | outcome [13] | outcome [14] | outcome [15] | Potency [16]

C[C@H](NC(=O)c1ccc(Cl)c(Cl)c1)c1ccc(-c2ccccc2)cc1
active: Potency [2] 0.631 µM | Potency [19] 1.26 µM
inactive: activity change, negative = inhibition [1] -14.7% | activity, negative = inhibition [3] -12.5% | Potency [4] > 46 µM | Potency [5] > 9.22 µM | Potency [6] | Potency [7]

O=C(O)C(=Cc1ccnc2ccccc12)C(=O)O
inactive: activity change, negative = inhibition [1] -3.98% | activity change, negative = inhibition [18] 24.2% | activity, negative = inhibition [3] 9.09% | Potency [4] > 46 µM | Potency [5] > 9.22 µM | Potency [6] | Potency [7]

C[N+](C)(C)c1ncnc2c1ncn2[C@@H]1C[C@H](O)[C@@H](CO)O1
inactive: activity change, negative = inhibition [1] 2.41% | activity change, negative = inhibition [18] 9.78% | activity, negative = inhibition [3] 3.06% | Potency [5] > 9.22 µM | Potency [6] | Potency [7]

CSc1cccc(NC(=O)OC2CCCCCCCCCCC2)c1
active: Potency [2] 5.01 µM
inactive: activity change, negative = inhibition [1] 8.21% | Potency [4] > 46 µM | Potency [5] > 9.22 µM | Potency [6] | Potency [7] | Potency [9]

O=S(=O)(O)c1ccc(N=Nc2ccc3c(S(=O)(=O)O)cccc3c2O)c2ccccc12
inactive: activity change, negative = inhibition [1] 1.08% | activity change, negative = inhibition [18] 9.05% | activity, negative = inhibition [3] -4.32% | Potency [4] > 46 µM | Potency [5] > 9.22 µM | Potency [7]

COC(=O)[C@H]1[C@H]2C[C@H]3c4[nH]c5ccccc5c4CCN3C[C@@H]2CC[C@@H]1O
inactive: activity change, negative = inhibition [1] 3.48% [at 38 µM] and 8.69% [at 38 µM] | activity change, negative = inhibition [18] -14.1% [at 38 µM] | activity, negative = inhibition [3] 1% [at 38 µM] and -19.7% [at 38 µM] | Potency [6] | Potency [7] | outcome [8] | outcome [10] | outcome [13] | outcome [14] | outcome [15] | Potency [16]

C[C@@]1(CO)[C@H](O)CC[C@]2(C)[C@@H]1CC[C@H]1C[C@H]3C[C@]12CC[C@]3(O)COC(=O)CN
inactive: activity change, negative = inhibition [1] 5.13% | activity change, negative = inhibition [18] 23.5% | Potency [4] > 46 µM | Potency [5] > 9.22 µM | Potency [6] | Potency [7]
